Screen size: about 75,000 compounds; about 5,700 (7.6%) were called active. Another 7% or so got no clear call; they are omitted. The call rests on the fitted dose curve; in most records, active means well fitted inhibition curve with a large enough effect; inconclusive means small, poorly fitted or top-dose-only effect; inactive means no such curve, though single readings can be large or run the other way. The entries come from a sample that favours actives as a whole. A call without a number means that no potency is given here.
Potency means the concentration at half of the fitted maximal effect.

The test concerns the target 3-hydroxyacyl-CoA dehydrogenase type-2 (Homo sapiens) (UniProt Q99714). Put plainly: qHTS Assay for Inhibitors of HSD17B4, hydroxysteroid (17-beta) dehydrogenase 4.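 Further: the protocol describes HADH2 (HSD17B10) and not the HSD17B4 of the title; nearly all actives have a fitted effect of over 70% in size.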 Conditions: recombinant HSD17B10, NADH fluorescence kinetic; series mostly up to 57.1 µM. The gist of the method:
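Enzyme plus compound, 15 min room temperature; substrate mix added (NAD+ 1 mM, beta-hydroxybutyryl-CoA 90 uM final); plates read kinetically for NADH fluorescence. HADH2 was His-tagged, E. coli-derived, 20 nM.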
As to `O=c1c(-c2ccc(F)c(F)c2)nc2cncnc2n1-c1ccccc1`, the Potency entry was “inactive”.

With `Cc1ccc2c(c1)c1ncn(CCC3=CCCCC3)c(=O)c1n2C`, the Potency was 31.6 µM (active). The same measure, in the same setting: next, `CCCOc1ccc(C2c3c(oc4cc(C)c(C)cc4c3=O)C(=O)N2CCCN2CCOCC2)cc1` (stereo unspecified): “inactive”. On the same count and under the same terms, with `COc1ccccc1N1CCN(C[C@@H]2CN3C(=O)N(C)c4ccccc4C3=N2)CC1` the entry was “inactive”; with `Cc1ccc(-n2ncc3c(N4CCN(c5ccc(F)cc5)CC4)ncnc32)c(C)c1`, “inactive”. Consider `O=C(Nc1cccc2c1CCCC2)C1CCN(C(=O)NC2CCCCC2)CC1`, for which the Potency result is “inactive”. The same measure, in the same setting: with `CC(C)(C)c1nc(NCC2CCCO2)c2nnn(Cc3ccccc3)c2n1` (stereo unspecified) the entry was “inactive”; with `CCc1c(C)nc2cc(-c3cccs3)[nH]n2c1=O`, 31.6 µM (active). The same measure, in the same setting: with `CN1CCC(CNC(=O)c2ccc(-n3c(=O)c(=O)[nH]c4ccccc43)cc2)CC1` the entry was “inactive”; with `O=C(Oc1cc(OC(=O)c2ccccc2)c2c(c1)OC(c1ccc(OC(=O)c3ccccc3)c(OC(=O)c3ccccc3)c1)[C@@H](OC(=O)c1ccccc1)C2)c1ccccc1` (stereo partly specified), “inactive”; with `Cc1nc(C)c(C(=O)Nc2cccc(C)c2C)o1`, “inactive”. As for `CN1CCN(S(=O)(=O)c2ccc(NC(=O)C3CCCO3)cc2)CC1` (stereo unspecified), the Potency entry is “inactive”. With `CCc1c(C)sc(NC(=O)c2ccc(Br)o2)c1C(=O)OC`, the Potency is 31.6 µM (active).

Turning to `COc1ccc(Oc2ncc3nc(C)c(=O)n(-c4ccccc4)c3n2)cc1`, the Potency result was “inactive”. As for `c1ccc(CSCCc2ccncc2)cc1`, the activity change, negative = inhibition is 1.7% [at 11.4 µM] (inactive). Consider `O=C(CSc1nnc(-c2ccccc2)o1)N1CCOCC1`, for which the Potency result is “inactive”. Turning to `CCOc1ccc2[nH]c(=O)c(C(c3nnnn3CCOC)N3CCOCC3)cc2c1` (stereo unspecified), the Potency is 10 µM (active).

Regarding `CN1CCc2nc(-c3ccccc3)c(-c3ccccc3)cc2C1`, the activity change, negative = inhibition is 2.91% [at 11.4 µM] (inactive). Consider `Cc1nc2cc(S(=O)(=O)C(F)(F)F)ccc2s1`, for which the Potency entry was “inactive”. Still for that read-out and setting: next, `COc1ccc(CCNC(=O)C2CCN(c3nn4c(=O)cc(C)nc4s3)CC2)cc1OC`: “inactive”.

Turning to `COc1ccc(OCC(=O)N2CCOCC2)cc1`, the Potency entry was “inactive”.

With `Cn1c(-c2ccco2)nc2cc3ccccc3cc21`, the Potency is 25.1 µM (active). On the same count and under the same terms, with `O=C(Cn1nc(Cc2cccnc2)c2ccccc2c1=O)NCC1CCCO1` (stereo unspecified) the entry was “inactive”. Regarding `COc1c(C(=O)N2CCCC2)ccc2ccccc12`, the Potency entry is “inactive”. The same measure, in the same setting: next, `CN/C(=C\[N+](=O)[O-])NCCSCc1csc(CN(C)C)n1`: “inactive”. Same read-out and setting: with `COc1ccc(CCN(Cc2cc3cccc(C)c3[nH]c2=O)C(=O)N2CCCC2)cc1OC` the entry was “inactive”; with `O=C(CSC1=Nc2ccccc2C2=NC(c3ccccc3)C(=O)N12)NCC1CCCO1` (stereo unspecified), 31.6 µM (active); with `Nc1c(C(=O)NCc2ccccc2)nnn1Cc1cccc(Cl)c1`, “inactive”.

In the case of `COCCNC(=O)C(c1ccc(C)o1)N(Cc1ccccc1)C(=O)Cn1nnc2ccccc21` (stereo unspecified), the Potency result was “inactive”.

Turning to `CCc1nc(Nc2ccc3nccnc3c2)c2oc3ccccc3c2n1`, the Potency is 12.6 µM (active). The same measure, in the same setting: with `COc1ccc(CCC(=O)c2c(O)cc(OC3OC(CO)C(O)C(O)C3O[C@@H]3OC(C)C(O)C(O)C3O)cc2O)cc1O` (stereo partly specified) the entry was “inactive”.

These data come from PubChem BioAssay AID893 (National Center for Advancing Translational Sciences (NCATS), 2007).
